# Screen size: about 5,500 compounds; about 2,000 (36%) were called active. About 18% were inconclusive and are not listed. Some of the results follow. A number with no mark means an inactive call. Rule as the data show it: active = normalized growth mostly below about 0.91 (no sharp cut-off); inconclusive = no clear call, values can overlap the other calls; inactive = mostly above about 0.92.
# Experiment: chemical genetic growth profiling, strain panel (AID 1159580);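 also: tested at 20 µM; growth read once vehicle control cultures reached saturation at 30 °C; 1 = growth at the plate median or of vehicle wells; lower values mean less growth of the strain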
# Conditions: growth OD
# [1] = S. cerevisiae deletion strains, locus YDL101C, strain DUN1, active compounds read low
# [2] = S. cerevisiae deletion strains, locus YHR030C, strain SLT2, active compounds read low
compound,measurement,setting,value
COc1ccc(/C=C(\C#N)c2nc3ccccc3[nH]2)cc1OC,normalized growth,"S. cerevisiae deletion strains, locus YAL013W, strain DEP1, active compounds read low",0.947
same,normalized growth,"S. cerevisiae deletion strains, locus YBR229C, strain ROT2, active compounds read low",0.947
same,normalized growth,[1],0.961
same,normalized growth,"S. cerevisiae deletion strains, locus YDL134C, strain PPH21, active compounds read low",0.942
same,normalized growth,"S. cerevisiae deletion strains, locus YDR150W, strain NUM1, active compounds read low",0.934
same,normalized growth,"S. cerevisiae deletion strains, locus YEL061C, strain CIN8, active compounds read low",0.921
same,normalized growth,"S. cerevisiae deletion strains, locus YGR078C, strain PAC10, active compounds read low",0.948
same,normalized growth,[2],0.703
same,normalized growth,"S. cerevisiae deletion strains, locus YHR087W, strain rtc3, active compounds read low",0.912
same,normalized growth,"S. cerevisiae deletion strains, locus YJR043C, strain POL32, active compounds read low",0.959
same,normalized growth,"S. cerevisiae deletion strains, locus YJR075W, strain HOC1, active compounds read low",0.859 (active)
same,normalized growth,"S. cerevisiae deletion strains, locus YLR039C, strain RIC1, active compounds read low",0.817
same,normalized growth,"S. cerevisiae deletion strains, locus YLR058C, strain SHM2 (second series), active compounds read low",0.957
same,normalized growth,"S. cerevisiae deletion strains, locus YLR085C, strain ARP6, active compounds read low",0.499 (active)
same,normalized growth,"S. cerevisiae deletion strains, locus YLR262C, strain YPT6, active compounds read low",0.851
same,normalized growth,"S. cerevisiae deletion strains, locus YML094W, strain GIM5, active compounds read low",0.909
same,normalized growth,"S. cerevisiae deletion strains, locus YMR219W, strain ESC1, active compounds read low",0.971
same,normalized growth,"S. cerevisiae deletion strains, locus YMR263W, strain SAP30, active compounds read low",0.956
same,normalized growth,"S. cerevisiae deletion strains, locus YMR307W, strain GAS1, active compounds read low",0.609 (active)
same,normalized growth,"S. cerevisiae deletion strains, locus YNL153C, strain GIM3, active compounds read low",0.975
same,normalized growth,"S. cerevisiae deletion strains, locus YNL298W, strain CLA4 (second series), active compounds read low",0.856
same,normalized growth,"S. cerevisiae deletion strains, locus YNL322C, strain KRE1, active compounds read low",0.95
same,normalized growth,"S. cerevisiae deletion strains, locus YNR030W, strain Alg12, active compounds read low",0.906
same,normalized growth,"S. cerevisiae deletion strains, locus YOL006C, strain TOP1, active compounds read low",0.725 (active)
same,normalized growth,"S. cerevisiae deletion strains, locus YPL055C, strain LGE1, active compounds read low",0.885
same,normalized growth,"S. cerevisiae deletion strains, locus YPL241C, strain CIN2, active compounds read low",0.857 (active)
same,normalized growth,"S. cerevisiae deletion strains, locus YPR135W, strain CTF4, active compounds read low",0.759
same,normalized growth,"S. cerevisiae strains, strain wild type, active compounds read low",0.94
O=C(SCc1c(Cl)cccc1Cl)c1ccc([N+](=O)[O-])o1,normalized growth,"S. cerevisiae deletion strains, locus YAR019C, strain CDC15, active compounds read low",0.954
same,normalized growth,"S. cerevisiae deletion strains, locus YBL105C, strain PKC1, active compounds read low",0.96
same,normalized growth,"S. cerevisiae deletion strains, locus YBR135W, strain CKS1, active compounds read low",0.968
same,normalized growth,"S. cerevisiae deletion strains, locus YBR136W, strain MEC1, active compounds read low",0.969
same,normalized growth,"S. cerevisiae deletion strains, locus YBR160W, strain CDC28, active compounds read low",0.964
same,normalized growth,"S. cerevisiae deletion strains, locus YDL017W, strain CDC7, active compounds read low",0.967
same,normalized growth,"S. cerevisiae deletion strains, locus YDL028C, strain MPS1, active compounds read low",0.969
same,normalized growth,[1],0.978
same,normalized growth,"S. cerevisiae deletion strains, locus YDL108W, strain KIN28, active compounds read low",0.961
same,normalized growth,"S. cerevisiae deletion strains, locus YDL132W, strain cdc53, active compounds read low",0.967
same,normalized growth,"S. cerevisiae deletion strains, locus YDL214C, strain PRR2, active compounds read low",0.456 (active)
same,normalized growth,"S. cerevisiae deletion strains, locus YDR052C, strain DBF4, active compounds read low",0.967
same,normalized growth,"S. cerevisiae deletion strains, locus YDR054C, strain cdc34, active compounds read low",0.95
same,normalized growth,"S. cerevisiae deletion strains, locus YDR226W, strain ADK1, active compounds read low",0.959
same,normalized growth,"S. cerevisiae deletion strains, locus YDR477W, strain SNF1, active compounds read low",0.295 (active)
same,normalized growth,"S. cerevisiae deletion strains, locus YER123W, strain YCK3, active compounds read low",0.422 (active)
same,normalized growth,"S. cerevisiae deletion strains, locus YER133W, strain GLC7, active compounds read low",0.553 (active)
same,normalized growth,"S. cerevisiae deletion strains, locus YFL009W, strain cdc4, active compounds read low",0.955
same,normalized growth,"S. cerevisiae deletion strains, locus YFL029C, strain CAK1, active compounds read low",0.951
same,normalized growth,"S. cerevisiae deletion strains, locus YFR003C, strain YPI1, active compounds read low",0.962
same,normalized growth,"S. cerevisiae deletion strains, locus YFR019W, strain FAB1, active compounds read low",0.612 (active)
same,normalized growth,"S. cerevisiae deletion strains, locus YFR028C, strain CDC14, active compounds read low",0.962
same,normalized growth,"S. cerevisiae deletion strains, locus YGR040W, strain KSS1, active compounds read low",0.324 (active)
same,normalized growth,"S. cerevisiae deletion strains, locus YGR052W, strain FMP48, active compounds read low",0.502 (active)
same,normalized growth,"S. cerevisiae deletion strains, locus YGR092W, strain DBF2, active compounds read low",0.221 (active)
same,normalized growth,[2],0.179 (active)
same,normalized growth,"S. cerevisiae deletion strains, locus YHR079C, strain IRE1, active compounds read low",0.334 (active)
same,normalized growth,"S. cerevisiae deletion strains, locus YHR082C, strain KSP1, active compounds read low",0.332 (active)
same,normalized growth,"S. cerevisiae deletion strains, locus YHR205W, strain SCH9, active compounds read low",0.0602 (active)
same,normalized growth,"S. cerevisiae deletion strains, locus YIL147C, strain SLN1, active compounds read low",0.972
same,normalized growth,"S. cerevisiae deletion strains, locus YJL095W, strain BCK1, active compounds read low",0.624
same,normalized growth,"S. cerevisiae deletion strains, locus YJL128C, strain PBS2, active compounds read low",0.868
same,normalized growth,"S. cerevisiae deletion strains, locus YJL157C, strain FAR1, active compounds read low",0.477 (active)
same,normalized growth,"S. cerevisiae deletion strains, locus YJR016C, strain ILV3, active compounds read low",0.965
same,normalized growth,"S. cerevisiae deletion strains, locus YJR066W, strain TOR1 (second series), active compounds read low",0.351 (active)
same,normalized growth,"S. cerevisiae deletion strains, locus YJR066W, strain TOR1, active compounds read low",0.425 (active)
same,normalized growth,"S. cerevisiae deletion strains, locus YKL048C, strain ELM1, active compounds read low",0.65 (active)
same,normalized growth,"S. cerevisiae deletion strains, locus YKL067W, strain YNK1, active compounds read low",0.652 (active)
same,normalized growth,"S. cerevisiae deletion strains, locus YKL101W, strain HSL1, active compounds read low",0.571 (active)
same,normalized growth,"S. cerevisiae deletion strains, locus YKL193C, strain SDS22, active compounds read low",0.954
same,normalized growth,"S. cerevisiae deletion strains, locus YKL203C, strain TOR2, active compounds read low",0.438 (active)
same,normalized growth,"S. cerevisiae deletion strains, locus YLR113W, strain HOG1, active compounds read low",0.4 (active)
same,normalized growth,"S. cerevisiae deletion strains, locus YLR133W, strain CKI1, active compounds read low",0.499 (active)
same,normalized growth,"S. cerevisiae deletion strains, locus YLR403W, strain SFP1, active compounds read low",0.201 (active)
same,normalized growth,"S. cerevisiae deletion strains, locus YML070W, strain DAK1, active compounds read low",0.547 (active)
same,normalized growth,"S. cerevisiae deletion strains, locus YMR001C, strain CDC5, active compounds read low",0.942
same,normalized growth,"S. cerevisiae deletion strains, locus YMR205C, strain PFK2 (second series), active compounds read low",0.677 (active)
same,normalized growth,"S. cerevisiae deletion strains, locus YMR277W, strain FCP1, active compounds read low",0.968
same,normalized growth,"S. cerevisiae deletion strains, locus YNL006W, strain LST8, active compounds read low",0.976
same,normalized growth,"S. cerevisiae deletion strains, locus YNL020C, strain ARK1, active compounds read low",0.48 (active)
same,normalized growth,"S. cerevisiae deletion strains, locus YNL161W, strain CBK1, active compounds read low",0.965
same,normalized growth,"S. cerevisiae deletion strains, locus YNL183C, strain NPR1, active compounds read low",0.438 (active)
same,normalized growth,"S. cerevisiae deletion strains, locus YNL207W, strain RIO2, active compounds read low",0.947
same,normalized growth,"S. cerevisiae deletion strains, locus YNL222W, strain SSU72, active compounds read low",0.971
same,normalized growth,"S. cerevisiae deletion strains, locus YNL307C, strain MCK1 (second series), active compounds read low",0.247 (active)
same,normalized growth,"S. cerevisiae deletion strains, locus YOL078W, strain AVO1, active compounds read low",0.963
same,normalized growth,"S. cerevisiae deletion strains, locus YOL136C, strain PFK27, active compounds read low",0.406 (active)
same,normalized growth,"S. cerevisiae deletion strains, locus YOR061W, strain CKA2, active compounds read low",0.633 (active)
same,normalized growth,"S. cerevisiae deletion strains, locus YOR119C, strain RIO1, active compounds read low",0.445 (active)
same,normalized growth,"S. cerevisiae deletion strains, locus YOR231W, strain MKK1, active compounds read low",0.578 (active)
same,normalized growth,"S. cerevisiae deletion strains, locus YOR329C, strain SCD5, active compounds read low",0.964
same,normalized growth,"S. cerevisiae deletion strains, locus YPL031C, strain PHO85, active compounds read low",0.396 (active)
same,normalized growth,"S. cerevisiae deletion strains, locus YPL153C, strain RAD53, active compounds read low",0.614 (active)
same,normalized growth,"S. cerevisiae deletion strains, locus YPL204W, strain HRR25, active compounds read low",0.371 (active)
same,normalized growth,"S. cerevisiae deletion strains, locus YPL209C, strain IPL1, active compounds read low",0.976
same,normalized growth,"S. cerevisiae deletion strains, locus YPL256C, strain CLN2, active compounds read low",0.232 (active)
same,normalized growth,"S. cerevisiae deletion strains, locus YPR025C, strain CCL1, active compounds read low",0.959
same,normalized growth,"S. cerevisiae deletion strains, locus YPR106W, strain ISR1, active compounds read low",0.985
same,normalized growth,"S. cerevisiae deletion strains, locus YPR111W, strain DBF20, active compounds read low",0.978
same,normalized growth,"S. cerevisiae deletion strains, strain NNK1, active compounds read low",0.959
same,normalized growth,"S. cerevisiae deletion strains, strain TSCII, active compounds read low",0.939

# From PubChem BioAssay AID1159580 (chemical genetic matrix, 2015)
